Screening results as filed in PubChem.
mHTT CaM bind: inhibitors of human mutant huntingtin-calmodulin interaction; P42858; AlphaScreen His-mHTT/GST-CaM binding, luminescence; inhibition, % at 15 µM; actives 3.6% (n = 190,000); AID 1671202
Pf apPOL block: Pf-apPOL DNA polymerase inhibition. Recombinant Pf-apPOL, molecular beacon fluorescence, 1.5 h. inhibition, % at 10 µM. actives 0.25% (n = 210,000)
A number is an active result; - = inactive; . = no result given; + = active, no number. The list is not random: actives were taken first. Their share in the collection is about 3.6%. Cut-off read from the data, not from the text of the source: active = inhibition above about 50%; inactive = the rest.

SMILES	mHTT CaM bind	Pf apPOL block
COCC(=O)N1CCc2c(c(-c3nnc(-c4ccccc4Cl)o3)nn2C)C1	-	-
CCOC1=NN(c2ccc([N+](=O)[O-])cc2)C(=O)/C1=C/c1cccc([N+](=O)[O-])c1	-	-
COc1ccc(NC(NC(=O)c2cccc(Cl)c2)C(Cl)(Cl)Cl)cc1 (centres undefined)	65	-
CCN1C=C(Cc2ccccc2C)C2=C(C1)C(c1ccccc1C)C(C#N)=C(N)O2 (centres undefined)	64	-
CN(c1cc2c(c3c1ccn3C)C1CCC2C1)C1CCCCC1 (centres undefined)	70	-
COc1ccc(NC(=O)C(N)Cc2c[nH]c3ccccc23)cc1 (centres undefined)	-	-
CN1C(=O)CCC2(CNC(=O)Cc3ccsc3)CCCC12 (centres undefined)	-	-
N#Cc1c(-c2cccc(O)c2)c(C#N)c2nc3ccccc3n2c1N	-	-
CCOc1ccc(N2CC(c3nnc(NC(=O)c4ccccc4)o3)CC2=O)cc1 (centres undefined)	82.3	-
CCCCC(=O)NC(c1cccc([N+](=O)[O-])c1)c1ccc2cccnc2c1O (centres undefined)	100	-
O=C(Cn1nnc2ccccc21)c1ccc([N+](=O)[O-])cc1	-	-
Nc1ccc2nc(/C=C/c3nc4ccc(N)cc4[nH]3)[nH]c2c1	53	80
CCCn1cc2c3c(cccc31)CN(C(=O)NCCCOC)CC2	-	-
COc1ccccc1C1CC(c2ccc(Br)cc2)Nc2nc(N)nn21 (centres undefined)	-	-
COc1ccc(CCNC(=O)CCC(=O)N2CC3CCCN3c3ccccc32)cc1OC (centres undefined)	-	-
Cc1ccc(NC(=O)C2CCN(c3ccncc3)CC2)c(Cl)c1	-	-
Cc1ccc(N2C=C(C#N)S(=O)(=O)c3ccccc32)c(F)c1	-	-
CC(=O)NCC(=O)N(C)C(C(=O)Nc1ccc2c(c1)OCO2)c1ccccc1 (centres undefined)	-	-
O=C(c1cccc(F)c1)N1CCC2(CC1)CN(Cc1cccnc1)CC2CO (centres undefined)	-	-
Cn1nc(-c2nc(C3CC3)no2)c2c1CCN(C(=O)Nc1ccc(Cl)cc1)C2	62.7	-
Fc1ccc(Cn2cnc3ccccc32)cc1	-	-
Cc1ccc(CN2C(=O)/C(=C/C(=O)O)Sc3ccccc32)cc1	60	-
COc1cc(NC(=O)c2ccc(SC)cc2OC)c(OC)cc1Cl	-	-
O=[N+]([O-])c1cccc2c1NC(c1ccccc1F)C1CC=CC21 (centres undefined)	75	-
CN(CC(=O)N1CCCC1)S(=O)(=O)c1ccc2[nH]c3c(c2c1)CCCC3	-	-
SMILES	mHTT CaM bind	Pf apPOL block
COc1ccccc1[C@H]1C(c2ccc(F)cc2)=NN(c2ccccc2)[C@@H]1CO	66.7	-
Cc1ccc(CNc2ccc3c(c2)ncn3C)cc1	-	-
O=C(NC(Nc1ccc([N+](=O)[O-])cc1)C(Cl)(Cl)Cl)c1ccc([N+](=O)[O-])cc1 (centres undefined)	79	-
Nc1c(Cl)cc([N+](=O)[O-])cc1Br	-	.
O=[N+]([O-])c1cc(O)c2ncccc2c1	100	-
CCN1CCN(C2CCN(C(=O)c3cc(C)cc(C)c3)CC2)C1=O	95.5	-
Cc1cc(C)nc(NS(=O)(=O)c2ccc(N/C=C/C(=O)c3cccs3)cc2)n1	-	-
CCOc1ccccc1CN1CCc2nc(Nc3ccc4c(c3)OCCO4)ncc2C1	83	-
CCn1ccc2sc(C)c(C(=O)N3CCC(Cc4ccccc4)CC3)c2c1=O	80.0	-
CCCCC(=O)NC(c1cccs1)c1cc(Cl)c2cccnc2c1O (centres undefined)	-	-
COc1ccc(/C=C2\C(C)=C(C#N)c3nc(N)c(C#N)c(C)c32)cc1Br	-	-
CC(=O)c1c(C(C)=O)c(C)n(NC(=O)c2cc(Br)ccc2O)c1C	-	-
Cc1ccc(S(=O)(=O)CCC(=O)Nc2ncc(Br)s2)cc1	69	-
Cn1c(=O)n(C)c2cc(/C=C/c3[nH]c(=O)[nH]c(=O)c3[N+](=O)[O-])ccc21	-	-
CSc1ccc(N2CC(c3nnc(NC(=O)c4c(F)cccc4F)o3)CC2=O)cc1 (centres undefined)	-	-
C=CCN1C(=O)C2(Oc3ccccc3C3CC(c4ccccc4)=NN32)c2ccccc21 (centres undefined)	-	-
CCN1c2cc(C)ccc2-n2cccc2C12CCN(C(=O)Nc1cccc(C)c1)CC2	65.8	-
S=c1[nH]nc(-c2ccncc2)n1N=Cc1cccnc1	.	-
Nc1ccc2nc(CCc3nc4ccc(N)cc4[nH]3)[nH]c2c1	-	-
Cc1cc2[nH]c(C(=O)Nc3ccccc3C)c(CN3CCOCC3)c2s1	50.5	-
COC(=O)c1ccc(NCc2cccs2)cc1	-	-
CC(=O)Nc1ccc(N2C(=O)CC(N3CCN(c4ccccn4)CC3)C2=O)cc1 (centres undefined)	-	-
COc1cc(C2N(c3ccc(Cl)c(Cl)c3)C(=O)C3CCCN32)cc(OC)c1OC (centres undefined)	100.0	-
Cc1cc(S(=O)(=O)C(CNC(=O)C2CCCCC2)c2ccco2)ccc1F (centres undefined)	-	-
Cc1cc(C)c(S(=O)(=O)N=C2C=CC(=O)C=C2)c(C)c1	-	-
SMILES	mHTT CaM bind	Pf apPOL block
O=C(Nc1ccc2c(c1)OCCO2)C1CC(=O)N(CCc2c[nH]c3ccc(Cl)cc23)C1 (centres undefined)	76	-
COc1ccccc1CNCc1ccc(SC)cc1	-	-
CCOC(=O)N1CCN(c2nc(-c3ccc(C)cc3)nc3ccccc23)CC1	-	-
Cn1cccc1C(=O)N1CCC(c2cc(-c3ccc(F)cc3)n[nH]2)CC1	-	-
Cc1ccc(C)c(N2CCN(C(=O)C3c4ccccc4CCN3C(=O)C3CC3)CC2)c1 (centres undefined)	57	-
COc1ccc(NC(=O)N2CCn3cccc3C2Cc2ccccc2)cc1OC (centres undefined)	59	-
CCNC(=O)C1CCCN1C(=O)Nc1ccccc1 (centres undefined)	-	-
CC1CN(CN2C(=O)C(=Nc3ccc(Cl)c(Cl)c3)c3ccccc32)CC(C)O1 (centres undefined)	-	-
Cc1cc(C=O)c(C)n1-c1ccc(F)c(Cl)c1	-	-
COc1cc(NC(=O)c2nc(-c3cccc(F)c3)n3c2CCCCC3)cc(OC)c1OC	65	-
COc1ccccc1/C=C1\C(=O)NN(c2ccccc2)C1=O	-	-
COc1ccc(C)cc1NC(=O)N1CCCC1c1nc(-c2ccc(F)cc2F)no1 (centres undefined)	-	-
CC(=O)Nc1ccc(Cl)c2c1C(=O)c1ccccc1C2=O	-	-
O=[N+]([O-])c1ccc2[nH]c3c(c2c1)CCCC3NC1Cc2ccccc2C1 (centres undefined)	93	-
COc1ccc(CN2CC[C@H]3C=CC[C@@H](C(=O)O)[C@H]3C2=O)cc1OC	-	-
O=C(c1cccnc1)N1CCCC2(C1)Nc1ccccc1NC2=NCc1ccccc1 (centres undefined)	-	-
O=C(Cc1c[nH]c2ncccc12)NCc1ccccc1	-	-
COc1cc(/C=C2/SC(=Nc3ccccc3)NC2=O)ccc1OCC#N	54	-
O=C(O)c1nnn(Cc2ccccc2F)c1-c1cccnc1	-	-
C=CCn1c(SCC(=O)O)nnc1-c1cccs1	50	-
O=C(/C=C/c1ccc(-c2ccccc2)o1)c1ccco1	-	-
COc1ccc(-n2nc3c(c2NC(=O)/C=C/c2ccc(OC)c(OC)c2)CS(=O)(=O)C3)cc1	-	-
O=[N+]([O-])c1ccc(Cl)c(S(=O)(=O)NCc2ccc3c(c2)OCO3)c1	-	-
Cc1ccc(C(=O)N2CCCn3nc(-c4ccc(Cl)cc4)cc3C2)s1	71.2	-
O=S(=O)(Cc1ccc(Cl)cc1)N1CCC(CN2CCCCCC2)CC1	-	-
